This is an account of results in PubChem BioAssay (NCATS).

Each structure is given as a SMILES string. Where “and” joins values, the source holds several entries; their conditions need not be identical. Equal values may be shown once. A number with no mark means an inactive call. Records with an inconclusive call do not appear. Calls of active or inactive are those of the source. Unless noted, calls follow the shape of the dose curve; as a rule, active = well fitted curve in the direction sought with a large enough effect; inconclusive = small, poorly fitted or top-dose-only effect, or another doubt; inactive = no such curve, though single readings can be large; an effect the other way counts as inactive or inconclusive.

For one assay, the system named is Hek293T. The assay can be described thus: Primary qHTS to identify gynecologic anti-cancer compounds using libraries of approved drugs and bioactive compounds (AID 1345084). Also: % is scaled to controls: 0 for no effect and ±100 for the full control effect; nearly all actives have a fitted effect of over 55% in size. Conditions: Gynecologic cancer cell panel viability, ATPlite luminescence, 48 h, control line for the selectivity index; series mostly up to 57.5 µM. The method in brief: (§1)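 ATP-based viability (ATPlite), 1,000 cells/well, 16 h pre-incubation, 48 h compound at 37 C, 5% CO2, 15 min RT before read.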
(Quantitative high-throughput screening tests each substance at several concentrations.)

A further assay has as its system JEG-3. Described as above. As to conditions: Gynecologic cancer cell panel viability, ATPlite luminescence, 48 h; series mostly up to 57.5 µM. In outline: as §1
For orientation: In ATP-based viability assays light output follows the ATP content of the culture.

In a further assay the test system is OV90. The description is as above. As to conditions: Gynecologic cancer cell panel viability, ATPlite luminescence, 48 h; series mostly up to 57.5 µM. The method in brief:
as §1

For another assay, the system named is PA-1. The description is as above. As to conditions: Gynecologic cancer cell panel viability, ATPlite luminescence, 48 h; series mostly up to 57.5 µM. In outline: as §1
For the next assay, the system named is SKOV3. The description is as above. As to conditions: Gynecologic cancer cell panel viability, ATPlite luminescence, 48 h; series mostly up to 57.5 µM. The method in brief: as §1
Assay [1] in a line: Drug repurposing screens with cells derived from glioblastoma tumor samples (AID 1345199). Also: nearly all actives have a fitted effect of over 40% in size. Also: potency is read from the fitted curve at half-maximal effect. As to activity, negative = cell killing: % is scaled to controls: 0 for no effect and ±100 for the full control effect. Conditions: GBM patient neurospheres viability, ATP luminescence, 48 h. In outline:
(§2)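 Four patient lines of CD133+ GBM neurospheres were screened at several concentrations; hits were retested in those lines plus three slower-growing GBM lines, using 48-hour treatment and ATP-based viability.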

Another assay concerns Tov-21-G. The assay can be described thus: Primary qHTS to identify gynecologic anti-cancer compounds using libraries of approved drugs and bioactive compounds (AID 1345084). Also: % is scaled to controls: 0 for no effect and ±100 for the full control effect; nearly all actives have a fitted effect of over 55% in size. Conditions: Gynecologic cancer cell panel viability, ATPlite luminescence, 48 h; series mostly up to 57.5 µM. In outline:
as §1

The subject of a further assay is Tov112D. The assay is described as above. Conditions: Gynecologic cancer cell panel viability, ATPlite luminescence, 48 h; series mostly up to 57.5 µM. In outline:
as §1

The subject of another assay is astro. As to the kind of experiment: Drug repurposing screens with cells derived from glioblastoma tumor samples (AID 1345199). Also: nearly all actives have a fitted effect of over 40% in size. Also: potency is read from the fitted curve at half-maximal effect. As to activity, negative = cell killing: % is scaled to controls: 0 for no effect and ±100 for the full control effect. As to conditions: viability, ATP luminescence, 48 h; series mostly up to 45.9 µM. In outline: as §2
Assay [2] concerns the target Nuclear receptor subfamily 1 group I member 2 (Rattus norvegicus) (UniProt Q9R1A7). As to the kind of experiment: qHTS assay for small molecule activators of the rat pregnane X receptor (rPXR) signaling pathway (AID 651751; call rule not given here; also: 0% is about no effect). As to conditions: rPXR reporter cells, luciferase (One-Glo), 24 h.
Assay [3] is described as follows: qHTS assay for small molecule activators of the human pregnane X receptor (PXR) signaling pathway (AID 720659; call rule not given here; also: 0% is about no effect). As to conditions: DPX-2 HepG2 CYP3A4-luciferase, 24 h; series mostly up to 92.3 µM.
The mark [4] stands for this setting: at 46.1 µM (top of the series), tumour line C.
Setting [5] is: at 45.9 µM (top of the series), tumour line B.
[6] abbreviates: at 45.9 µM (top of the series), tumour line D.

Chain of Nuclear receptor subfamily 1 group I member 2 (Rattus norvegicus) (Q9R1A7 whole entry, looked up): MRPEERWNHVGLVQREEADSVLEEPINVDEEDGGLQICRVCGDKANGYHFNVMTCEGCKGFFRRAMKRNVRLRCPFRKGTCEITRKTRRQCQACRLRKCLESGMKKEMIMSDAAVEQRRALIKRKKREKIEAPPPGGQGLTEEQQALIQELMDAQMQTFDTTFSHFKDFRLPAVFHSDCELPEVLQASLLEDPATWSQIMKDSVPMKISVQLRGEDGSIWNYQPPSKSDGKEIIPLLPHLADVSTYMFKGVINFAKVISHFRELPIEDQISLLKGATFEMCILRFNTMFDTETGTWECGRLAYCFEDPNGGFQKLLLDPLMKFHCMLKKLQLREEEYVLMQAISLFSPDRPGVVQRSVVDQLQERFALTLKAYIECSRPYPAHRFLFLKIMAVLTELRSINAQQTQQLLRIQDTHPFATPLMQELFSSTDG

For `C#C[C@]1(OC(C)=O)CC[C@H]2[C@@H]3CCC4=C/C(=N/O)CC[C@@H]4[C@H]3CC[C@@]21CC`, the Potency entry in the assay with Hek293T, in the assay on JEG-3, with OV90, in the assay with PA-1 and in the assay with SKOV3 was “inactive” in each case. The activity, negative = cell killing in assay [1] (setting [4]) was -21.9%. Also, the Potency in [1] (tumour line A) is 8.91 µM (active).
With `CCc1cc(Cl)c(OC)c(C(=O)NC[C@@H]2CCCN2CC)c1O`, the Potency entry with Hek293T, with JEG-3, with OV90, in the assay with PA-1, in the assay on SKOV3 and in the assay with Tov-21-G was “inactive” each time. Besides, the Potency entry in the assay on Tov112D and in the assay with astro was “inactive” each time.
As for `COc1ccc(C(=O)c2ccccc2)c(O)c1`, the Potency entry with Hek293T, in the assay with JEG-3, in the assay with OV90, in the assay with PA-1, with SKOV3 and in the assay on Tov-21-G was “inactive” throughout. For the same compound, the Potency result with Tov112D and in the assay on astro was “inactive” in each case. Also, the activity, negative = cell killing is 1.18% in assay [1] (setting [5]), -2.35% in assay [1] (setting [6]) and -6.38% in assay [1] (setting [4]). In assay [2], the max response is 7.56% and 2.38%.
For `CC(C)Nc1cccnc1N1CCN(C(=O)c2cc3cc(NS(C)(=O)=O)ccc3[nH]2)CC1`, the Potency entry in the assay with Hek293T, in the assay on JEG-3, in the assay with OV90, with PA-1, in the assay with SKOV3 and in the assay with Tov-21-G was “inactive” in each case. The Potency result in the assay on Tov112D and in the assay with astro was “inactive” each time. Also, the activity, negative = cell killing in [1] (setting [5]) was -14.1%; in assay [1] (setting [6]), 0.603%.
Regarding `CN(C)C(=O)Nc1ccc(Cl)c(Cl)c1`, the Potency entry with Hek293T, in the assay on JEG-3, in the assay with OV90, in the assay with PA-1, in the assay with SKOV3 and in the assay with Tov-21-G was “inactive” throughout. In addition, the Potency entry in the assay with Tov112D and in the assay on astro was “inactive” in each case. Besides, the activity, negative = cell killing in [1] (setting [5]) was -10.4%; in assay [1] (setting [6]), -7.69%; in assay [1] (setting [4]), -10.1%. Further, the max response in assay [2] was 5.92%. The outcome in assay [3] was inactive.
For `C/C=C/c1ccc(O)c(OC)c1`, the Potency result with Hek293T, in the assay with JEG-3, in the assay with OV90, with PA-1, with SKOV3 and in the assay with Tov-21-G was “inactive” each time. In addition, the Potency entry in the assay on Tov112D and in the assay with astro was “inactive” in each case. Besides, the activity, negative = cell killing in [1] (setting [5]) was -4.55%; in [1] (setting [6]), -0.156%; in assay [1] (setting [4]), -3.58%. In addition, the max response in [2] is 1.38% and 1.79%. Moreover, in [3], the call was inactive.
Turning to `CCCCOC(=O)CC(CC(=O)OCCCC)(OC(C)=O)C(=O)OCCCC`, the Potency entry with Hek293T, with JEG-3, in the assay with OV90, in the assay on PA-1, with SKOV3 and in the assay with Tov-21-G was “inactive” each time. The Potency result in the assay on Tov112D is “inactive”. In addition, the activity, negative = cell killing was -5.84% in [1] (setting [5]), -7.23% in assay [1] (setting [6]) and -12.4% in assay [1] (setting [4]). Also, the max response in assay [2] is 12%.
For `NS(=O)(=O)Cc1noc2ccccc12`, the Potency result with Hek293T, in the assay on JEG-3, in the assay with OV90, in the assay with PA-1, in the assay on SKOV3 and in the assay on Tov-21-G was “inactive” in each case. For the same compound, the Potency entry in the assay on Tov112D and with astro was “inactive” each time. The activity, negative = cell killing in [1] (setting [5]) is -12.5%; in [1] (setting [6]), -13.1%; in [1] (setting [4]), 1.44%.
`CC1(C)OC[C@@H]2O[C@@]3(C(=O)O)OC(C)(C)O[C@H]3[C@@H]2O1`: the Potency entry with Hek293T, in the assay with JEG-3, in the assay on OV90, in the assay with PA-1, in the assay with SKOV3 and in the assay with Tov-21-G was “inactive” each time. Moreover, the Potency result in the assay with Tov112D and with astro was “inactive” each time. Also, the activity, negative = cell killing in assay [1] (setting [5]) was 2.23%; in assay [1] (setting [6]), 2.89%; in assay [1] (setting [4]), -11.9%. The max response in [2] was 0.338%. Also, the compound was called inactive in assay [3].
Consider `O=C1c2cccc3c2[C@H](CCC3)CN1[C@@H]1CN2CCC1CC2`, for which the Potency entry with Hek293T, with JEG-3, with OV90, with PA-1, in the assay on SKOV3 and with Tov-21-G was “inactive” in each case. The Potency entry in the assay on Tov112D and with astro was “inactive” throughout. Besides, in assay [1] (setting [5]), the activity, negative = cell killing is -28.4%. Moreover, the Potency in assay [1] (tumour line A) and in [1] (tumour line D) was 11.2 µM (active) throughout.
As to `CO[C@H]1C=CO[C@@]2(C)Oc3c(C)c(O)c4c(O)c(c(/C=N/N5CCN(C)CC5)c(O)c4c3C2=O)NC(=O)/C(C)=C\C=C[C@H](C)[C@H](O)[C@@H](C)[C@@H](O)[C@@H](C)[C@H](OC(C)=O)[C@@H]1C`, the Potency entry in the assay with Hek293T, with JEG-3, in the assay on OV90, with PA-1, in the assay with SKOV3 and with Tov-21-G was “inactive” each time. Further, the Potency entry with Tov112D was “inactive”. The Potency in the assay with astro is 31.6 µM (active).
`CC(C)(C)CC(C)(C)c1ccc(O)c(-n2nc3ccccc3n2)c1`: the Potency entry with Hek293T, in the assay with JEG-3, in the assay on OV90, in the assay with PA-1, with SKOV3 and in the assay on Tov-21-G was “inactive” each time. Also, the Potency result in the assay with Tov112D and in the assay with astro was “inactive” throughout. Also, the max response in assay [2] was 0.874%.
